Holding throughout (test): NCI-60 one-dose screen, 48 h (100 = growth as untreated, 0 = no growth, -100 = all killed)
In test [1] the test system is HCT-15 colon. Particulars: 10 µM unless noted.
Test [2] relates to HT29 colon. Particulars: 10 µM unless noted.
Test [3] has as its system SNB-75 CNS. The note with it: 10 µM unless noted.
In test [4] the test system is SNB-19 CNS. Particulars: 10 µM unless noted.
Test [5] has as its system U251 CNS. Particulars: 10 µM unless noted.
In test [6] the test system is SK-MEL-5 melanoma. The note with it: 10 µM unless noted.
Test [7] deals with UACC-62 melanoma. The note with it: 10 µM unless noted.
The subject of test [8] is LOX IMVI melanoma. The note with it: 10 µM unless noted.
Test [9] relates to SK-MEL-28 melanoma. Particulars: 10 µM unless noted.
Test [10] deals with SK-MEL-2 melanoma. The note with it: 10 µM unless noted.
In test [11] the test system is EKVX NSCLC. Particulars: 10 µM.
In test [12] the test system is SN12C renal. The note with it: 10 µM unless noted.
Test [13] relates to UO-31 renal. Particulars: 10 µM unless noted.
In test [14] the test system is TK-10 renal. Particulars: 10 µM unless noted.
The subject of test [15] is ACHN renal. Particulars: 10 µM unless noted.
Test [16] relates to CAKI-1 renal. The note with it: 10 µM unless noted.
Test [17] deals with A498 renal. The note with it: 10 µM unless noted.
Test [18] has as its system CCRF-CEM leukemia. The note with it: 10 µM.
Test [19] relates to MOLT-4 leukemia. Particulars: 10 µM unless noted.
Test [20] concerns PC-3 prostate. The note with it: 10 µM unless noted.

The panel holds about 83,000 compounds, 20% with a hit somewhere; the sample as a whole holds those more often.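 Each cell line was grown in a 96-well plate and treated with one concentration of compound for 48 hours. Values below 10 were considered active.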 A number with no mark means an inactive call. Activity calls are given as the source filed them.

As for `CCOC(=O)c1sc(NS(=O)(=O)c2ccccc2)nc1C`, the growth was 115% in test [1]; 124% in test [2]; 97.9% in test [3]; 107% in test [4]; 109% in test [5]; 99.3% in test [6]. For the same molecule, the growth is 103% in [7]; 105% in test [8]; 123% in test [9]; 2.52% (active) in test [10]; 116% in test [11]; 100% in [12]. Moreover, the growth in test [13] was 87%; in [14], 163%; in [15] it was 123%; in test [16], 124%; in test [17] it was 114%; in test [18] it was 103%. In addition, in test [19], the growth is 75.6%.

Consider `CCCCCCCCc1ccc(CCC(N)(CO)CO)cc1`, for which the growth in test [1] was -10% (active); in [2], -83.4% (active); in [3] it was 57.6%; in test [4], 52.5%; in test [5] it was -85.2% (active); in [20], 37.1%. In addition, the growth in test [6] was 90.7%; in [7] it was 86.2%; in [8], -54% (active); in test [9], 92.8%; in test [11], 54.8%; in [13], -7.93% (active). Besides, the growth in [14] is 16.6%; in test [15], -37.2% (active); in test [16], 16.1%; in test [17], 90.1%; in test [18], -5.69% (active); in test [19], -28.3% (active).

As to `[N-]=[N+]=Nc1ncc(-c2ccc(C(F)(F)F)cc2)c(NC2CCCCCC2)n1`, the growth was 25.9% [100 µM] in test [1]; 31.4% [100 µM] in test [2]; 49.6% [100 µM] in test [3]; 40.9% [100 µM] in [4]; 30.3% [100 µM] in test [5]; -8.57% [100 µM] (active) in [20]. Further, the growth in [6] was 26.5% [100 µM]; in [7], 25.5% [100 µM]; in test [8] it was 39.9% [100 µM]; in [9] it was 68.2% [100 µM]; in test [13] it was 22.1% [100 µM]; in test [14], 45.3% [100 µM]. In addition, the growth was 26.8% [100 µM] in test [15], -14.6% [100 µM] (active) in test [16], 32.9% [100 µM] in test [17] and 16.9% [100 µM] in [19].

On to `COc1cc(/C(=C2/O[C@@H]([C@H]3COC(C)(C)O3)[C@H]3OC(C)(C)O[C@@H]23)c2ccc3c(c2)OCO3)cc(OC)c1OC`, for which the growth in [1] is 91.3%; in test [2], 68.4%; in test [3] it was 51.8%; in test [4], 75.7%; in test [5], 47.1%; in test [20], 82.9%. Also, the growth in test [6] was 71.2%; in test [7], 76.1%; in test [8] it was 47%; in [11] it was 74.3%; in [12], 59.9%; in test [14], 70.7%. Moreover, the growth in [15] was 26.4%; in test [16], 68.6%; in test [18], 93.1%; in [19], 106%.

As for `COC(=O)CC(=O)C(=O)OC`, the growth is 103% in test [1]; 106% in test [2]; 92.2% in test [3]; 107% in test [4]; 102% in [5]; 99.8% in test [20]. For the same molecule, the growth in test [6] is 101%; in test [7], 108%; in test [8], 55.1%; in [9] it was 111%; in [12] it was 107%; in [13], 91.4%. The growth was 100% in test [15], 133% in test [16], 113% in [17] and 97.9% in [19].

On to `S=C(N/N=C/c1cc(Cl)cc(Cl)c1)NC12CC3CC(CC(C3)C1)C2`, for which the growth is 84.9% in test [1]; 49.9% in [2]; 45.6% in test [3]; 93.6% in test [4]; 40.6% in test [5]; 75.5% in test [20]. Besides, the growth is 97% in [6]; 89.5% in [7]; 45.1% in [8]; 90.9% in [9]; 88.6% in test [12]; 69% in test [13]. For the same molecule, the growth was 11.1% in test [14]; 4.44% (active) in test [15]; -1.81% (active) in test [16]; 57.1% in [17]; 50.8% in test [18]; 94.1% in test [19].

In the case of `O=C(CCl)c1ccc2c(c1)CCCC2`, the growth in test [1] is 69.6%; in [2] it was 103%; in test [3], 114%; in test [4] it was 108%; in [5], 96.5%; in [20] it was 95.7%. Moreover, the growth was 106% in test [6]; 98.5% in test [7]; 105% in test [9]; 80.3% in test [10]; 96.5% in test [12]; 91.2% in [13]. The growth in test [14] was 86.7%; in [15] it was 98.4%; in test [16], 74.9%; in [17] it was 101%; in [19], 68.6%.

In the case of `O=C1c2cc([N+](=O)[O-])ccc2-c2cc(Cl)c(NC(=O)C(F)(F)F)cc21`, the growth in [1] was 95.4%; in [2], 108%; in test [3], 91.1%; in test [4], 106%; in [5], 110%; in test [20], 94.8%. Besides, the growth is 100% in [6]; 101% in test [7]; 106% in test [9]; 97.1% in test [10]; 73.3% in test [11]; 93.2% in test [13]. The growth in test [14] was 129%; in [15] it was 99.5%; in test [16], 97.2%; in [17], 101%; in test [18], 96.6%.

With `CC1(C)CC(=O)C2=C(C1)Oc1nc(N)c(C#N)c(N)c1C2c1ccc(F)cc1` (stereo not drawn), the growth was 123% in [1]; 99.6% in [2]; 101% in test [3]; 113% in test [4]; 107% in [5]; 91.6% in [6]. Also, the growth in test [7] was 85.6%; in test [8] it was 96.6%; in [9], 110%; in [10], 107%; in test [11], 97.4%; in test [12], 107%. For the same molecule, the growth in test [13] was 181%; in test [14], 72.8%; in test [15] it was 107%; in test [16] it was 92.3%; in test [17], 102%; in test [18], 118%.

Consider `COC(=O)C(Cc1cnc[nH]1)N1CC(=O)N2[C@@H](c3ccccc3)SC[C@H]2C1=O` (stereo partly drawn), for which the growth in test [1] is 107%; in [2] it was 104%; in test [3] it was 120%; in test [4] it was 106%; in test [5], 95.2%; in [20], 97.4%. Further, the growth in [6] is 131%; in test [7] it was 106%; in [8] it was 97.7%; in test [9], 117%; in test [11], 101%; in test [12], 107%. The growth in test [13] is 88.4%; in [15] it was 106%; in test [16] it was 94.1%; in [17], 95.9%; in test [18], 99.6%; in test [19], 99.7%.

The values above are taken from PubChem BioAssay (NCI).
